± gives the standard deviation of the averaged measurements. In all, about 33,000 sequences were measured (“E-score (dimensionless, -0.5 to 0.5)”: median about -0.046, highest 2% from about 0.36 on). The full list was thinned out, with the highest values kept by preference.
System: T1, SpTbr T-box DNA-binding domain (GST fusion)
T1 sequence: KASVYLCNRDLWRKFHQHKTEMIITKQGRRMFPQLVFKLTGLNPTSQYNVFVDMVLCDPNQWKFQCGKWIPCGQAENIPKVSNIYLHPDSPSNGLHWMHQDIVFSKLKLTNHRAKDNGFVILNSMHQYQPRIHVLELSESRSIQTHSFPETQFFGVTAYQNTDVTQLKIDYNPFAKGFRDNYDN
Assay: PBM E-score of 8-mer (E-score (dimensionless, -0.5 to 0.5)); Tbr is Tbrain of the sea star Patiria miniata (Pm) or the sea urchin Strongylocentrotus purpuratus (Sp); higher = stronger binding preference
Conditions: the construct has about 5 more residues each side
Description: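 Universal protein-binding microarray (Agilent AMADID 016060, 60-bp probes with a 35-bp variable region) incubated with 200 nM GST-fused Strongylocentrotus purpuratus Tbr T-box DNA-binding domain (residues 362-554) in PBS pH 7.5. Scored for every ungapped 8-mer (given with its reverse complement) as E-score (range -0.5 to 0.5; >0.45 counts as bound) and Z-score of median probe intensity. Two replicate arrays (datasets 1 and 2).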
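Further: protein at 200 nM in PBS on universal double-stranded arrays.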

Sequence	PBM E-score of 8-mer
TGCGAAAA	0.383 ± 0.038
AAGTGACC	0.233 ± 0.041
ACTGGTAC	-0.0857 ± 0.01
CCAAGTAA	-0.21 ± 0.095
GCGCTACC	0.295 ± 0.0067
CGACACCC	0.416 ± 0.028
ACCATTGA	0.0727 ± 0.061
GAGTGTCC	0.0603 ± 0.01
CACGTGAC	0.286 ± 0.042
AACGTTTC	-0.191 ± 0.019
GACACACC	0.321 ± 0.016
GCACTCCC	0.128 ± 0.051
GGTGACTA	0.196 ± 0.039
CAGGCTAC	-0.221 ± 0.014
ACAAGTGG	0.355 ± 0.012
CCAACACC	0.4264 ± 0.0023
CGGTGCGA	0.339 ± 0.0046
AGGTGCGC	0.3101 ± 0.0015
ACGGCAGT	-0.173 ± 0.031
GAGGTGAC	0.429 ± 0.018
AACAGGTG	0.364 ± 0.028
ACACATCC	0.388 ± 0.024
AACCTGAC	0.121 ± 0.003

Sequence	PBM E-score of 8-mer
TAACATTA	-0.0674 ± 0.087
CCACCCTC	0.0803 ± 0.068
ACCTCACG	0.239 ± 0.005
CCAGTCAC	0.0388 ± 0.0065
AAGTGACG	0.4 ± 0.0071
AGTACCGG	-0.341 ± 0.03
AACTCTGC	0.164 ± 0.011
ATCACACG	0.417 ± 0.027
AAGGCACA	-0.16 ± 0.04
ACTGTGAC	0.237 ± 0.023
CGCGTCAA	0.313 ± 0.006
CGTGTCGC	0.254 ± 0.045
CCGGTTCC	-0.27 ± 0.0077
CAGAGAGA	-0.036 ± 0.025
AGCCAACT	-0.173 ± 0.045
CTCCGGCA	0.0686 ± 0.041
AACTAGGG	0.0057 ± 0.046
TGAGAGAA	0.0644 ± 0.036
TAGTGCCA	0.195 ± 0.009
AGTTAACA	0.334 ± 0.023
AGGTCTTA	-0.0667 ± 0.12
CACCTAGA	0.294 ± 0.073
CGCCACAG	0.0527 ± 0.03

Sequence	PBM E-score of 8-mer
ATGGTGTC	0.392 ± 0.005
AGACTTTG	-0.0212 ± 0.042
TCGTGAAA	0.253 ± 0.054
TGCTAACA	0.369 ± 0.022
ACAGGTGG	0.316 ± 0.026
CCACCCTA	0.0825 ± 0.11
TATTCGCA	0.369 ± 0.0054
AGGTGTGG	0.486 ± 0.0081
AGTAACAC	0.3552 ± 0.0029
ATAGCCCA	-0.13 ± 0.078
GGTGCCAC	0.368 ± 0.0043
AAAGGCTC	-0.214 ± 0.06
CTGTGGAA	0.061 ± 0.12
ATGGCACC	0.3573 ± 0.0028
CCGGCCAA	-0.208 ± 0.042
GAGCTTCC	-0.129 ± 0.05
CGATACAG	-0.0251 ± 0.13
GGTGTGAC	0.4822 ± 0.0041
TGTCGACA	0.384 ± 0.01
CCCACCAA	-0.0327 ± 0.016
CGACACGA	0.174 ± 0.041
ACACTCCT	0.193 ± 0.021
AAGGAGAT	-0.0983 ± 0.019

Sequence	PBM E-score of 8-mer
ATGGTCCG	-0.11 ± 0.029
ACACACCT	0.44741 ± 0.0002
CGTTCAAG	-0.167 ± 0.0076
AGCCACAA	0.0237 ± 0.048
CACACCAA	0.38 ± 0.017
CGTTCGCC	0.11 ± 0.024
CAAGTGCC	0.266 ± 0.0062
CGTTGTTC	-0.116 ± 0.067
ATTCACGA	0.288 ± 0.047
AGCAGATA	-0.195 ± 0.043
ATAACACA	0.35 ± 0.028
ATGTGAAC	0.203 ± 0.012
CACACGTC	0.451 ± 0.0092
CACGTTGC	0.101 ± 0.025
TCTTGTCA	0.24 ± 0.014
AGTTGTTC	0.00852 ± 0.024
CGTCACAG	0.232 ± 0.0032
ACGTCACG	0.217 ± 0.057
ACTAGGAT	-0.2518 ± 0.0023
CTCGCGCC	0.412 ± 0.031
ACTCGTAC	-0.0977 ± 0.07
CTGAGAAC	0.0561 ± 0.038
TGTGTGAA	0.4829 ± 0.004

Sequence	PBM E-score of 8-mer
AACGTGTA	0.135 ± 0.074
GAACTCGA	0.194 ± 0.051
CACCTTGA	0.367 ± 0.042
AAGGCGTA	0.153 ± 0.028
AGTGCGAG	0.408 ± 0.022
CCGTGCCC	-0.244 ± 0.013
AACACTAG	0.222 ± 0.049
GCACGCGA	0.186 ± 0.025
AAAGATCT	-0.1 ± 0.035
GTGATCAC	0.366 ± 0.022
TACGTGAA	0.0338 ± 0.073
ACGCGTGC	0.149 ± 0.066
AGCTGTTG	0.208 ± 0.0081
AGTGAGAC	0.169 ± 0.04
AAACTACA	0.014 ± 0.14
AGACTGAT	-0.168 ± 0.062
ATGATCAC	0.1861 ± 0.0015
CGAGATAC	-0.0218 ± 0.054
TCTCACCA	0.372 ± 0.011
